This note sets out measurements from PubChem BioAssay AID1490 (National Center for Advancing Translational Sciences (NCATS), 2009).

The campaign covered roughly 310,000 compounds. About 11,000 (3.5%) were called active. Another 4% or so got no clear call; they are omitted. The sample as a whole holds a higher share of actives than the screen did. A number with no mark means an inactive call. Calls follow the shape of the dose curve; as a rule, active = well fitted inhibition curve with a large enough effect; inconclusive = small, poorly fitted or top-dose-only effect, or another doubt; inactive = no such curve, though single readings can be large or run the other way.
Potency is read from the fitted curve at half-maximal effect.

The target in this assay is 4'-phosphopantetheinyl transferase ffp (Bacillus subtilis) (UniProt Q9F4F7). The experiment in a line: qHTS Assay for Inhibitors of Bacillus subtilis Sfp phosphopantetheinyl transferase (PPTase).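 Also: the enzyme is Sfp with the accession as filed and its product quenches rhodamine fluorescence.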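 As to largest response in the series, negative = inhibition: 0% = enzyme reaction without inhibitor and -100% = no enzyme wells.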 The settings on record: Biochemical Sfp PPTase activity. A digest of the protocol:
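Buffer: 50 mM Hepes-Na pH 7.6, 10 mM MgCl2, 0.01% Nonidet P-40, 0.01% BSA. Enzyme 15 nM, pre-exposed to compound 15 min; substrates then added and fluorescence change tracked over 30 min.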
For orientation: In qHTS, concentration-response curves come from the screen itself.
Regarding `COc1ccc(N(CC(=O)Nc2cccc3ccccc23)S(C)(=O)=O)c(OC)c1`, the largest response in the series, negative = inhibition is 9.66%.

`O=C(Nc1ccccc1)O/N=C1\CCCCC1c1ccc([N+](=O)[O-])cc1[N+](=O)[O-]` (stereo unspecified): the largest response in the series, negative = inhibition was -6.23%.

Regarding `CN1CCN(CCCCOc2ccccc2-c2ccccc2)CC1`, the Potency was 56.2 µM (active).

Consider `Cc1ccnc(N2CCCC(C(=O)NC3CC3)C2)n1` (stereo unspecified), for which the largest response in the series, negative = inhibition is 12.1%.

As to `CCOC(=O)N1CCC(N2Cc3cccc(C(=O)Nc4ccc(S(=O)(=O)N(CC)CC)cc4)c3C2=O)CC1`, the largest response in the series, negative = inhibition is -1.4%.

On to `Cc1ccc(NS(=O)(=O)c2ccc(-c3ccc(=O)[nH]n3)o2)c(C)c1`, for which the largest response in the series, negative = inhibition is 23.5%.

As to `CCC1OC(c2ccc([N+](=O)[O-])cc2)=Nc2ccccc21` (stereo unspecified), the largest response in the series, negative = inhibition was -5.21%.

As to `CC1CC(=O)N(CC(=O)Nc2cccc(Cl)c2)c2ccccc2S1(=O)=O` (stereo unspecified), the largest response in the series, negative = inhibition is 12.1%.

For the molecule `Cc1ccc(C)c(C(C)NC(=O)C2CCCO2)c1` (stereo unspecified), the largest response in the series, negative = inhibition was 24.3%.

Take `Cc1[nH]c2ccc(C(=O)N3CCN(C)CC3)cc2c1C`: the largest response in the series, negative = inhibition was 9.64%.

For the molecule `O=[N+]([O-])c1ccccc1/C=N/n1c(COc2ccccc2)n[nH]c1=S`, the Potency is 56.2 µM (active).

In the case of `CCOC(=O)C1=NOC(Cn2cc(C(C)=O)c(=O)[nH]c2=O)C1` (stereo unspecified), the largest response in the series, negative = inhibition is 15.9%.

Consider `COC(=O)c1ccc(/C=N/N2C(C)CCCC2C)cc1` (stereo unspecified), for which the largest response in the series, negative = inhibition is 13.3%.

Take `Cc1ccnc(NS(=O)(=O)c2ccc(NC(=O)c3ccc(S(=O)(=O)N4CCOCC4)cc3)cc2)n1`: the largest response in the series, negative = inhibition was 28.5%.

Regarding `Cc1ccc(C(=O)O/N=C(\N)c2ccccn2)cc1Cl`, the largest response in the series, negative = inhibition is 2.02%.

Take `COc1cc(C(=O)N[C@@H](C)C(=O)NCc2ccco2)cc(OC)c1OC`: the largest response in the series, negative = inhibition was 8.28%.

For `Cc1ccc(NC(=O)[C@H](Cc2ccccc2)NC(=O)C2CCNCC2)cc1`, the largest response in the series, negative = inhibition is 1.09%.

For `Cn1c(SCc2c(F)cccc2Cl)nnc1-c1cnccn1`, the largest response in the series, negative = inhibition was -5.8%.

As for `CC(=O)N1CCc2c(sc(NC(=O)CCS(=O)(=O)c3ccccc3)c2C#N)C1`, the largest response in the series, negative = inhibition was -1.97%.

For the molecule `COc1ccccc1NC(=O)CSc1nc2sc(C)c(C)c2c(=O)n1Cc1ccco1`, the Potency is 20 µM (active).

Regarding `Nc1ccc2nc3c(=O)[nH]c(=S)[nH]c3nc2c1`, the Potency is 8.91 µM (active).

Turning to `O=C(CN(C(=O)c1csnn1)c1cccc(Cl)c1)NC1CCCC1`, the largest response in the series, negative = inhibition was 5.89%.

As for `CCc1c(C)c2ccc(OC3CCCCC3=O)cc2oc1=O` (stereo unspecified), the largest response in the series, negative = inhibition is -0.0226%.

Turning to `NS(=O)(=O)c1ccc(CCNC(=O)Nc2ccc(Cl)cc2)cc1`, the largest response in the series, negative = inhibition is 7.27%.

`O=C(NCC(=O)N1CCC2(CC1)NCCc1[nH]cnc12)c1ccc(Br)cc1`: the largest response in the series, negative = inhibition was 9.84%.

As for `N#C/C(=C/c1ccc(N2CCOCC2)o1)C(=O)N1CCOCC1`, the Potency is 56.2 µM (active).

For `CCOc1ccc(C(=O)Nc2c3c(nn2-c2ccccc2)CS(=O)(=O)C3)cc1`, the largest response in the series, negative = inhibition is 11.5%.

For `NS(=O)(=O)c1ccc(CCNC(=S)Nc2ccc(S(N)(=O)=O)cc2)cc1`, the Potency was 20 µM (active).

`CCN(CC(=O)Nc1cccc(S(N)(=O)=O)c1)Cc1nc2ccccc2c(=O)[nH]1`: the Potency was 50.1 µM (active).

`COc1ccc2c(C(=O)c3ccc(C)cc3)n(CCC(N)=O)[n+]([O-])c2c1`: the largest response in the series, negative = inhibition was -4.94%.

For `CCOc1ccc(S(=O)(=O)NCCCn2ccnc2)cc1NC(C)=O`, the largest response in the series, negative = inhibition is 13.6%.

With `Cc1ccc(C)c(NC(=S)NNC(=O)c2csc(C)c2)c1`, the largest response in the series, negative = inhibition was 9.77%.

Consider `CC(=O)N(CCCN(C)C)c1nc2ccc(C)cc2s1`, for which the largest response in the series, negative = inhibition was 15.8%.

On to `NC(=S)c1ccc(C(N)=S)o1`, for which the Potency is 56.2 µM (active).

As to `COc1ccc(NC(=O)N2CCCC2C(=O)NCc2ccccc2Cl)cc1` (stereo unspecified), the largest response in the series, negative = inhibition is 1.27%.

As for `Cc1ccc(-c2nc3ccccc3[nH]c2=O)cc1`, the largest response in the series, negative = inhibition is 9.46%.

As to `COc1ccc(-c2cc3nc(C)c(CCC(=O)NC(C)CCc4ccco4)c(C)n3n2)c(OC)c1` (stereo unspecified), the Potency was 79.4 µM (active).

In the case of `CC(CCO)Nc1nc2c([nH]1)c(=O)n(C)c(=O)n2C` (stereo unspecified), the largest response in the series, negative = inhibition is 11.2%.

Take `COc1ccc(C)cc1NC(=O)c1[nH]c(C)c(C(C)=O)c1C`: the largest response in the series, negative = inhibition was 1.79%.

For `Cc1nn(-c2ccccc2)c(Cl)c1/C=N/NC(=O)c1nn(C)cc1[N+](=O)[O-]`, the largest response in the series, negative = inhibition is -3.09%.

In the case of `O=C(c1c(F)cccc1Cl)N1CCN(c2ccccn2)CC1`, the largest response in the series, negative = inhibition was 2.71%.

As to `CC(=O)Nc1ccc(S(=O)(=O)Nc2cc(C)cn(Cc3ccc(C)cc3)c2=O)cc1`, the largest response in the series, negative = inhibition was 1.38%.

Regarding `Cc1cc(C)nc(S/C=C/C(=O)c2ccccc2)n1`, the Potency is 20 µM (active).

Regarding `COCCOC(=O)C1=C(C)NC(=O)NC1c1cc2c(cc1Br)OCO2` (stereo unspecified), the largest response in the series, negative = inhibition was 10.6%.

With `CC(C(=O)NC1CCS(=O)(=O)C1)N1C(=O)/C(=C/c2ccc(Cl)cc2)SC1=S` (stereo unspecified), the largest response in the series, negative = inhibition was -16.1%.

Consider `O=S(=O)(NCCNS(=O)(=O)c1ccccc1)c1ccccc1`, for which the largest response in the series, negative = inhibition is 14.7%.
